PubChem BioAssay AID1159580 (chemical genetic matrix, 2015)
The whole screen tested about 5,500 compounds, of which about 2,000 (36%) were called active. Another 18% or so got no clear call; they are omitted. Cut-off read from the data, not from the text of the source: active = normalized growth mostly below about 0.91 (no sharp cut-off); inconclusive = no clear call, values can overlap the other calls; inactive = mostly above about 0.92. Some of the results follow.

Test: chemical genetic growth profiling, strain panel (AID 1159580);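 note: tested at 20 µM; growth read once vehicle control cultures reached saturation at 30 °C; 1 = growth at the plate median or of vehicle wells; lower values mean less growth of the strain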
Settings: growth OD

Measured: normalized growth

CC1=C(C(C)O)C2=NC1C=c1[nH]c(c(C)c1C(C)O)=Cc1[nH]c(c(CCC(=O)O)c1C)C=c1[nH]c(c(C)c1CCC(=O)O)=C2 (stereo not drawn)
inactive: S. cerevisiae deletion strains, locus YJL187C, strain SWE1, active compounds read low 0.995 | S. cerevisiae deletion strains, locus YJR043C, strain POL32, active compounds read low 0.93 | S. cerevisiae deletion strains, locus YJR066W, strain TOR1, active compounds read low 1.02 | S. cerevisiae deletion strains, locus YKL009W, strain mrt4, active compounds read low 1.04 | S. cerevisiae deletion strains, locus YKL068W, active compounds read low 1.01 | S. cerevisiae deletion strains, locus YKL085W, strain MDH1 (second series), active compounds read low 1.02 | S. cerevisiae deletion strains, locus YKL085W, strain MDH1, active compounds read low 1.02 | S. cerevisiae deletion strains, locus YKL160W, strain elf1, active compounds read low 0.99 | S. cerevisiae deletion strains, locus YKL190W, strain CNB1, active compounds read low 1 | S. cerevisiae deletion strains, locus YKR001C, strain vps1, active compounds read low 1 | S. cerevisiae deletion strains, locus YKR026C, strain gcn3, active compounds read low 0.989 | S. cerevisiae deletion strains, locus YKR091W, strain srl3, active compounds read low 1 | S. cerevisiae deletion strains, locus YLL001W, strain dnm1, active compounds read low 0.988 | S. cerevisiae deletion strains, locus YLL026W, active compounds read low 0.992 | S. cerevisiae deletion strains, locus YLL041C, strain sdh2, active compounds read low 0.995 | S. cerevisiae deletion strains, locus YLR027C, strain aat2, active compounds read low 0.982 | S. cerevisiae deletion strains, locus YLR039C, strain RIC1, active compounds read low 1.04 | S. cerevisiae deletion strains, locus YLR058C, strain SHM2, active compounds read low 1 | S. cerevisiae deletion strains, locus YLR102C, strain apc9, active compounds read low 1.02 | S. cerevisiae deletion strains, locus YLR221C, strain rsa3, active compounds read low 0.967 | S. cerevisiae deletion strains, locus YLR258W, strain gsy2, active compounds read low 0.996 | S. cerevisiae deletion strains, locus YLR262C, strain YPT6 (second series), active compounds read low 1.06 | S. cerevisiae deletion strains, locus YLR262C, strain YPT6, active compounds read low 1.01 | S. cerevisiae deletion strains, locus YLR268W, strain sec22, active compounds read low 1.01 | S. cerevisiae deletion strains, locus YLR320W, strain mms22, active compounds read low 0.938 | S. cerevisiae deletion strains, locus YLR330W, strain CHS5, active compounds read low 1.01 | S. cerevisiae deletion strains, locus YLR342W, strain FKS1 (second series), active compounds read low 0.995 | S. cerevisiae deletion strains, locus YLR342W, strain FKS1, active compounds read low 0.987 | S. cerevisiae deletion strains, locus YLR357W, strain rsc2, active compounds read low 0.923 | S. cerevisiae deletion strains, locus YLR370C, strain arc18, active compounds read low 0.988 | S. cerevisiae deletion strains, locus YLR371W, strain rom2, active compounds read low 1.02 | S. cerevisiae deletion strains, locus YLR384C, strain iki3, active compounds read low 0.99 | S. cerevisiae deletion strains, locus YLR418C, strain cdc73, active compounds read low 0.937 | S. cerevisiae deletion strains, locus YML016C, strain PPZ1, active compounds read low 1.01 | S. cerevisiae deletion strains, locus YML032C, strain rad52, active compounds read low 1 | S. cerevisiae deletion strains, locus YML120C, strain ndi1, active compounds read low 1 | S. cerevisiae deletion strains, locus YML124C, strain tub3, active compounds read low 1.02 | S. cerevisiae deletion strains, locus YMR058W, strain fet3, active compounds read low 0.943 | S. cerevisiae deletion strains, locus YMR078C, strain ctf18, active compounds read low 1.03 | S. cerevisiae deletion strains, locus YMR125W, strain sto1, active compounds read low 1 | S. cerevisiae deletion strains, locus YMR129W, active compounds read low 0.986 | S. cerevisiae deletion strains, locus YMR205C, strain PFK2, active compounds read low 0.943 | S. cerevisiae deletion strains, locus YMR223W, strain ubp8, active compounds read low 0.976 | S. cerevisiae deletion strains, locus YMR231W, strain pep5, active compounds read low 0.98 | S. cerevisiae deletion strains, locus YMR307W, strain GAS1, active compounds read low 0.82 | S. cerevisiae deletion strains, locus YNL067W, strain RPL9B, active compounds read low 0.996 | S. cerevisiae deletion strains, locus YNL071W, strain lat1, active compounds read low 0.963 | S. cerevisiae deletion strains, locus YNL183C, strain NPR1, active compounds read low 1.02 | S. cerevisiae deletion strains, locus YNL209W, strain ssb2, active compounds read low 0.999 | S. cerevisiae deletion strains, locus YNL233W, strain BNI4, active compounds read low 0.994 | S. cerevisiae deletion strains, locus YNL248C, strain rpa49, active compounds read low 0.971 | S. cerevisiae deletion strains, locus YNL250W, strain rad50, active compounds read low 1.03 | S. cerevisiae deletion strains, locus YNL271C, strain bni1, active compounds read low 1.01 | S. cerevisiae deletion strains, locus YNL298W, strain CLA4, active compounds read low 1.02 | S. cerevisiae deletion strains, locus YNL307C, strain MCK1, active compounds read low 1.02 | S. cerevisiae deletion strains, locus YNL322C, strain KRE1 (second series), active compounds read low 0.99 | S. cerevisiae deletion strains, locus YNR049C, strain mso1, active compounds read low 0.998 | S. cerevisiae deletion strains, locus YNR052C, strain pop2, active compounds read low 1.02 | S. cerevisiae deletion strains, locus YOL012C, strain htz1 0.754 | S. cerevisiae deletion strains, locus YOL147C, strain pex11, active compounds read low 1.01 | S. cerevisiae deletion strains, locus YOR001W, strain rrp6, active compounds read low 1 | S. cerevisiae deletion strains, locus YOR061W, strain CKA2, active compounds read low 1.01 | S. cerevisiae deletion strains, locus YOR069W, strain VPS5, active compounds read low 1.01 | S. cerevisiae deletion strains, locus YOR070C, strain gyp1, active compounds read low 0.989 | S. cerevisiae deletion strains, locus YOR080W, strain dia2, active compounds read low 0.987 | S. cerevisiae deletion strains, locus YOR083W, strain WHI5, active compounds read low 0.986 | S. cerevisiae deletion strains, locus YOR106W, strain vam3, active compounds read low 0.94 | S. cerevisiae deletion strains, locus YOR136W, strain idh2, active compounds read low 1.01 | S. cerevisiae deletion strains, locus YOR144C, strain elg1, active compounds read low 1.02 | S. cerevisiae deletion strains, locus YOR184W, strain ser1, active compounds read low 0.972 | S. cerevisiae deletion strains, locus YOR231W, strain MKK1, active compounds read low 1.13 | S. cerevisiae deletion strains, locus YOR265W, strain rbl2, active compounds read low 0.995 | S. cerevisiae deletion strains, locus YOR270C, strain vph1, active compounds read low 0.915 | S. cerevisiae deletion strains, locus YOR290C, strain snf2, active compounds read low 0.984 | S. cerevisiae deletion strains, locus YOR316C, strain cot1, active compounds read low 1.02 | S. cerevisiae deletion strains, locus YPL051W, strain arl3, active compounds read low 0.984 | S. cerevisiae deletion strains, locus YPL055C, strain LGE1, active compounds read low 0.973 | S. cerevisiae deletion strains, locus YPL078C, strain atp4, active compounds read low 0.996 | S. cerevisiae deletion strains, locus YPL106C, strain sse1, active compounds read low 0.93 | S. cerevisiae deletion strains, locus YPL240C, strain hsp82, active compounds read low 0.996 | S. cerevisiae deletion strains, locus YPL256C, strain CLN2, active compounds read low 1.07 | S. cerevisiae deletion strains, locus YPR119W, strain clb2, active compounds read low 1.02 | S. cerevisiae deletion strains, locus YPR141C, strain kar3, active compounds read low 1.05 | S. cerevisiae deletion strains, locus YPR163C, strain tif3, active compounds read low 1.01 | S. cerevisiae deletion strains, locus YPR167C, strain met16, active compounds read low 1 | S. cerevisiae deletion strains, strain wtn01, active compounds read low 0.981 | S. cerevisiae strains, strain wild type, active compounds read low 0.968
active: S. cerevisiae deletion strains, locus YLR113W, strain HOG1, active compounds read low 1.19 [resistant]
